# Screening results (PubChem BioAssay)
# TRPV1 potentiator – HTS Assay for Compounds that Act as Potentiators of the Vanilloid Receptor 1. TRPV1-expressing cells, Fluo-8 calcium influx, capsaicin EC20 potentiation. potentiation, % at 8.33 µM. 320,000 tested, 0.02% active. AID 540277, 2011; in the data active means potentiation above about 80%; inconclusive means between about 30% and that limit
# Target sequence (Q8NER1 whole entry, looked up): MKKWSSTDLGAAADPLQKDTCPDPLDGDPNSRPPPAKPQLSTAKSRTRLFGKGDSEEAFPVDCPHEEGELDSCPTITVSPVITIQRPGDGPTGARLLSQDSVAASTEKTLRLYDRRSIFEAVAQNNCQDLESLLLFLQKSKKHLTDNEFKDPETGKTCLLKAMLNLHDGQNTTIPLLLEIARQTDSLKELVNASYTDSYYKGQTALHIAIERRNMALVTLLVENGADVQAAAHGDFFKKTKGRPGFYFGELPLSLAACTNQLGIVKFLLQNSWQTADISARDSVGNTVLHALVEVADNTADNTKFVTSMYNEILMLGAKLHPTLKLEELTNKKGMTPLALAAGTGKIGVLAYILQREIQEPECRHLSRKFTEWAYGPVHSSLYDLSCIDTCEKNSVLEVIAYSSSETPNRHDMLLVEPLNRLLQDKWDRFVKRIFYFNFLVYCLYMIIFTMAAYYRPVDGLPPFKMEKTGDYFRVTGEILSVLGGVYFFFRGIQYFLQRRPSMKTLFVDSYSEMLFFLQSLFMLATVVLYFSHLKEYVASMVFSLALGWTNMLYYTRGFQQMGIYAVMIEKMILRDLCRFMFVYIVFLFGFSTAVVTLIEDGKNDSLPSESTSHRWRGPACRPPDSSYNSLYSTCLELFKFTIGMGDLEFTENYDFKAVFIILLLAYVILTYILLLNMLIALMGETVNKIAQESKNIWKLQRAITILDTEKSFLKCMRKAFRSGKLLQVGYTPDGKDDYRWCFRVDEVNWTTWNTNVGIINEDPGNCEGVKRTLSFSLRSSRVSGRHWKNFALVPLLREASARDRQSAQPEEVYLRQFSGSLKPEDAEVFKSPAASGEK
#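 Fluo-8 calcium influx in TRPV1-expressing cells, kinetic read (ex 480/em 520 nm). Compound added and read 3 min for agonist activity, followed by capsaicin at EC20 final and 2 min further read for enhancement.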
# uPA surface inh – qHTS for Inhibitors of Cell Surface uPA Generation; AID 540303, 2011; 330,000 tested, 0.31% active; cell surface uPA generation assay, qHTS; Potency, µM (doses to about 38.3 µM), actives largely listed as inhibitors; active means well fitted inhibition curve with a large enough effect; inconclusive means small, poorly fitted or top-dose-only effect; inactive means no such curve, though single readings can be large or run the other way; tested in mouse RAW 264.7 cells; further: nearly all actives have a fitted effect of over 55% in size
# RORg inh – qHTS for inhibitors of ROR gamma transcriptional activity; Nuclear receptor ROR-gamma (Mus musculus), P51450; AID 2551, 2010; Potency, µM (highest dose often 53.6 µM), actives largely listed as inhibitors; Drosophila S2 Gal4-RORgamma UAS-luciferase reporter, 20 h; 310,000 tested, 5.4% active; further: nearly all actives have a fitted effect of over 60% in size
#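 Luciferase reporter read in Schneider cells carrying Gal4-RORγ (mouse) and UAS-Photinus luciferase; cells given compound 1 h before 700 uM copper sulfate induction, then incubated 20 h at ambient temperature.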
# VP16 counter – VP16 counterscreen qHTS for inhibitors of ROR gamma transcriptional activity; Drosophila S2 Gal4-VP16 UAS-luciferase, luminescence, 20 h; Potency, µM (titrated, usually from 53.6 µM), usual class: inhibitors; 310,000 tested, 3.5% active; AID 2546, 2010;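 further: Gal4-VP16 expression switched on by copper sulfate through the metallothionein promoter; nearly all actives have a fitted effect of over 50% in size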
# TRPV1 agonist – HTS Assay for Compounds that Act as Agonists of the Vanilloid Receptor 1; TRPV1-expressing cells, Fluo-8 calcium influx, agonist mode; activation, % at 8.33 µM; 320,000 tested, 0.19% active; in the data active means activation above about 80%; inconclusive means between about 30% and that limit
#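 TRPV1-expressing cells were cultured overnight at 35.5C and loaded with Fluo-8 calcium dye for 40 to 90 min at room temperature. After a 10 s baseline, compound was added and calcium influx was read kinetically for 3 min (ex 480/em 520 nm).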
# A number is an active result; i = inactive; ? = inconclusive; nt = no result shown; [ ] = remark or other dose. In the library only some 5.8% were active in any assay of this set; here they are far more common. Unless noted, the call rests on the fitted dose curve; in most records, active means well fitted curve in the direction sought with a large enough effect; inconclusive means small, poorly fitted or top-dose-only effect, or another doubt; inactive means no such curve, though single readings can be large; an effect the other way counts as inactive or inconclusive.
SMILES,TRPV1 potentiator,uPA surface inh,RORg inh,VP16 counter,TRPV1 agonist
CCCc1ccc(C(=O)NC(=O)c2ccccc2O)cc1,i,i,2.8µM,1.6µM,i
COc1ccc(C(=O)Nn2c(SCC(=O)NCc3ccco3)nc3ccccc3c2=O)cc1,i,i,10µM,8.9µM,i
Cc1nc2c(O)cccc2cc1CO,i,i,10µM,?,i
Cc1cc(NC(=O)c2ccc(Cn3nc(C)c(Br)c3C)o2)no1,i,i,i,i,i
O=C(NCCO)c1ccc2c3n(nc2c1)-c1ccccc1CO3,i,2.8µM,4.5µM,?,i
CCN(CC(=O)NCCc1ccc(S(N)(=O)=O)cc1)Cc1nc2ccccc2c(=O)[nH]1,i,i,6.3µM,20µM,i
COc1cc(-c2noc(C)c2/C=C/c2cccc([N+](=O)[O-])c2)cc(OC)c1OC,i,0.11µM,?,i,?
CN(C)C(=O)n1nnnc1Cc1ccc(-c2ccccc2)cc1,nt,nt,i,i,nt
CCNC(=S)NC(=NCc1cccnc1)Nc1nc(C)cc(C)n1,i,i,11µM,?,i
CC(C)NC(=O)NC(=O)COC(=O)c1ccc([N+](=O)[O-])cc1Cl,i,i,i,i,i
C=CCNc1nnc(SC2CC(=O)N(c3ccc(OCCC)cc3)C2=O)s1 (configuration not stated),i,i,?,17.8µM,i
C[C@H](NC(=O)Cc1cc(F)cc(F)c1)C(=O)N[C@@H](C(=O)OC(C)(C)C)c1ccccc1,nt,nt,i,i,nt
CC(=O)N1[C@H](Cc2ccccc2)C=C[C@]1(C)C(=O)O,nt,nt,i,i,nt
CCOc1ccc(C(=O)Cc2ccccc2)cc1,nt,i,nt,nt,nt
Cc1cc(C)cc(CC(Cc2nc3ccccc3[nH]2)c2nc3ccccc3[nH]2)c1 (configuration not stated),i,i,11µM,11µM,i
CC(C)CCNC(=O)c1c[nH]c2ccc(S(=O)(=O)N3CCOCC3)cc2c1=O,i,i,i,i,82.2
O=C(C1=C[C@@H](c2ccccc2)C[C@@H](OCc2ccc(CO)cc2)O1)N1CCCCCCC1,i,i,i,i,88.2
O=C(N/N=C/c1cc(Br)cc(Cl)c1O)c1ccc2c(c1)OCO2,nt,i,nt,nt,nt
OCCCCc1nccc2c1[nH]c1ccccc12,i,i,i,i,i
C/C(=N\NC(=S)NC(C)C)c1ccc(Cl)s1,i,i,1.12µM,?,i
Cc1cccc(NC(=S)N2CCCCC2)c1,i,i,?,18µM,i
COc1cccc(-c2csc(N3CCN(C(=O)Nc4ccccc4Cl)CC3)n2)c1,i,i,?,i,i
CCN1CCN(C2=C(NS(=O)(=O)c3ccccc3)C(=O)c3ccccc3C2=O)CC1,i,?,10µM,?,i
N#C/C(=C\Nc1ccc2c(c1)OCCO2)c1nc2ccccc2[nH]1,i,i,3.16µM,5.01µM,?
Cc1csc(SCC(=O)c2cc(C)n(Cc3cccs3)c2C)n1,i,i,6.3µM,8.9µM,?
SMILES,TRPV1 potentiator,uPA surface inh,RORg inh,VP16 counter,TRPV1 agonist
Cc1nc(-c2cccs2)sc1C(=O)NN,i,i,?,?,i
CC(C)(C)c1cc(C(=O)N/N=C/c2ccccc2O)n(-c2ccccc2)n1,i,i,0.63µM,1.1µM,i
CC(Sc1nnc(-c2ccccc2)c(-c2ccccc2)n1)C(=O)N1CCc2ccccc21 (configuration not stated),i,i,2.2µM,11µM,i
COc1ccc(C(=O)NCCn2cc(SCC(=O)NCc3ccco3)c3ccccc32)cc1,i,i,10µM,i,i
COc1ccccc1N1C(=O)c2ccc(C(=O)Nc3cccc(C(C)=O)c3)cc2C1=O,i,i,i,i,i
O=C(NC1CCCCC1)c1ccc2c(c1)OCO2,i,i,i,i,i
N#Cc1ccc(Oc2cccc3cccnc23)c([N+](=O)[O-])c1,i,i,i,i,i
Cc1cc(C)c(C)c(S(=O)(=O)NCc2ccc(C(=O)N3CCN(C)CC3)cc2)c1C,i,i,i,?,i
Cc1nc(NC(C)c2ccccc2)c2oc3ccccc3c2n1 (configuration not stated),i,i,?,13µM,?
O=C(NCC1CC1)c1ccc2c3n(nc2c1)-c1ccccc1CO3,i,1.4µM,14µM,?,i
CC(C)(C)C1C/C(=C/c2ccccn2)C(=O)/C(=C/c2ccccn2)C1 (configuration not stated),i,i,5.6µM,?,i
CCCCNC(=S)NNC(=O)c1c(C)nc2ccccn12,i,nt,13µM,i,i
COC(=O)C(Cc1c[nH]c2ccccc12)NC(=O)COc1ccc(Cl)cc1Cl (configuration not stated),i,nt,nt,nt,?
NCCCC[C@H](NC(=O)[C@@H]1CCCN1C(=O)[C@@H](N)CCCN=C(N)N)C(=O)N1CCC[C@H]1C(=O)N[C@@H](CCC(N)=O)C(=O)N[C@@H](CCC(N)=O)C(=O)N[C@@H](Cc1ccccc1)C(=O)O,nt,nt,i,i,nt
O=C1CCN2C=Nc3cccc4ccc1c2c34,i,i,i,i,?
Cc1ccc(CN2CCC(n3nccc3NC(=O)CCOc3ccccc3)CC2)cc1C,i,i,i,i,i
CCO[C@H]1OC(C(=O)NC2CC2)=C[C@@H](c2ccccc2)[C@@H]1CCCO,?,?,i,i,i
CC/C(=N\NC(=O)c1ccc2c(c1)OCO2)c1ccccc1,i,?,?,i,?
COc1cc2cnc(CCO[C@H]3CCCCO3)cc2cc1OC,nt,i,nt,nt,nt
Cc1c(NC(=S)N/C(=N/S(=O)(=O)c2ccc(Cl)cc2)c2ccccc2)c(=O)n(-c2ccccc2)n1C,nt,i,i,i,nt
O=C(N1CCOCC1)N1CCN(c2ccccc2)CC1,i,i,i,i,?
Oc1[nH]c2ccc(Br)cc2c1N=NC(=S)N1CCOCC1,i,?,1.58µM,1.58µM,i
CC1CC(=O)N(C)c2cc([N+](=O)[O-])ccc2N1 (configuration not stated),i,i,?,i,i
CCC(C)NC(=S)NNC(=O)c1ccc(C(C)(C)C)cc1 (configuration not stated),i,i,10µM,8.9µM,?
Oc1csc(Cc2nc(-c3ccc(-c4ccccc4)cc3)cs2)n1,i,i,?,i,i
